# Screening results (PubChem BioAssay)
# The list is not random: actives were taken first. Their share in the collection is about 11%.
# PLK1 PBD block – blocks phosphopeptide binding to human PLK1 polo-box domain; Potency, µM, without a hit: max response, negative = inhibition, most hits filed as inhibitors; 2.8% of 360,000 active; AID 720504; Plk1 PBD binding of FITC phosphopeptide, fluorescence polarization; P53350; also: series mostly up to about 57 µM; % is scaled to controls: 0 for no effect and ±100 for the full control effect; nearly all actives have a fitted effect of over 65% in size
# VDR inhibitor – vitamin D3 receptor (human) inhibition; P11473; 0.93% of 400,000 active; VDR-SRC2-3 peptide fluorescence polarization, 2 h; Potency, µM, without a hit: max response, negative = inhibition, most hits filed as inhibitors; also: % is scaled to controls: 0 for no effect and ±100 for the full control effect
# Target sequence (P11473 whole entry, looked up): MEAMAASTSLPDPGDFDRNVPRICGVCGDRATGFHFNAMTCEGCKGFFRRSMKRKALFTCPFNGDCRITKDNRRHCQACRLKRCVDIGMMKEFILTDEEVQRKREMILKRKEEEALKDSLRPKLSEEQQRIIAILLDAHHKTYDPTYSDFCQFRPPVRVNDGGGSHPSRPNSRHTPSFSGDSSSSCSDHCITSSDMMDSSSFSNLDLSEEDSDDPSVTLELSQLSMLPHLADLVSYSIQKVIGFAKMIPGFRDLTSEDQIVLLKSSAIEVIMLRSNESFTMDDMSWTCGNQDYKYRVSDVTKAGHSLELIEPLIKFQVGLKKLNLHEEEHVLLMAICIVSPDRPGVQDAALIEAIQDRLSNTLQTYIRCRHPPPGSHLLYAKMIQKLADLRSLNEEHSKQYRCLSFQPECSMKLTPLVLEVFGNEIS
#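 Fluorescence polarization assay of small-molecule disruption of VDR binding to coregulator peptide SRC2-3. Compounds and controls pin-transferred, then read after 2 h incubation at ambient room temperature.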
# HP1b chromo inh – blocks HP1-beta chromodomain binding to methylated histone tails; AlphaScreen HP1-beta / biotin-H3K9me3 peptide binding; Potency, µM (top dose mostly 114 µM), for inactives: at the top dose activity change, negative = inhibition, usual class: inhibitors; 0.56% of 390,000 active; P83916; AID 540317; also: nearly all actives have a fitted effect of over 70% in size
# Target sequence (P83916 whole entry, looked up): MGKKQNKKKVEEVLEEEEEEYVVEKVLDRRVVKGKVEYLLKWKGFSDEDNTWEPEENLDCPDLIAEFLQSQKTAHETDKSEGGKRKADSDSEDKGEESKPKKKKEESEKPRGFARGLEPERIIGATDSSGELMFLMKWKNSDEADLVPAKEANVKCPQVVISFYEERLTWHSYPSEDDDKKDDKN
#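 HP1-beta protein (50 nM final) preincubated 30 min at room temperature with biotinylated H3(1-18)K9me3 peptide (50 nM) in PBS pH 7.4, 0.01% Tween-20, then compound added for 30 min. AlphaScreen streptavidin donor/nickel chelate acceptor beads (10 ug/mL final), 30 min dark, luminescence read.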
# JMJD2A Tudor inh – blocks the human JMJD2A Tudor domain. O75164. AID 504339. Potency, µM (titrated, usually from 114 µM), for inactives: at the top dose activity change, negative = inhibition, hits mostly inhibitors. 4.4% of 390,000 active. AlphaScreen JMJD2A-Tudor / H3K4me3 peptide binding; also: % is scaled to controls: 0 for no effect and ±100 for the full control effect; nearly all actives have a fitted effect of over 50% in size
# BAZ2B block – BAZ2B (human) inhibition; Q9UIF8; AlphaScreen BAZ2B-H3K14Ac peptide displacement; Potency, µM (series often up to 114 µM), inactives show at the highest dose activity change, negative = inhibition, actives largely listed as inhibitors; 4.4% of 360,000 active; AID 504333; also: % is scaled to controls: 0 for no effect and ±100 for the full control effect; nearly all actives have a fitted effect of over 60% in size
#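 BAZ2B 50 nM plus b-H3(5-23)K14Ac 50 nM, PBS pH 7.4/0.01% Tween-20, 30 min RT; compound added (max 110 uM), 30 min RT; streptavidin donor/Ni-chelate acceptor beads 10 ug/mL final, 20 min dark; AlphaScreen read.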
# G9a inh – G9a (human) methyltransferase inhibition. Q96KQ7. G9a H3K9 monomethylation, AlphaScreen, 2 h. Potency, µM (series often up to 102 µM), for inactives: top-dose activity, negative = inhibition, usual class: inhibitors. 8.8% of 350,000 active. AID 504332; also: % is scaled to controls: 0 for no effect and ±100 for the full control effect; nearly all actives have a fitted effect of over 75% in size
#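 Signal arises when biotinylated H3K9 peptide, once monomethylated, bridges streptavidin donor and antibody-captured acceptor beads. Enzyme at 20 nM was preincubated 15 min with test compounds; peptide 500 nM and SAM 20 uM then reacted for 2 h.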
# Starred values were filed as active, the others as inactive; ? = inconclusive; . = no result shown; ! = not active in a repeat; [ ] = another dose, or the depositor's remark. Calls follow the shape of the dose curve; as a rule, active = well fitted curve in the direction sought with a large enough effect; inconclusive = small, poorly fitted or top-dose-only effect, or another doubt; inactive = no such curve, though single readings can be large; an effect the other way counts as inactive or inconclusive. Potency is read from the fitted curve at half-maximal effect.
SMILES,PLK1 PBD block,VDR inhibitor,HP1b chromo inh,JMJD2A Tudor inh,BAZ2B block,G9a inh
Cc1cccc(Oc2nc3ccccn3c(=O)c2/C=C(\C#N)C(=O)NC2CCS(=O)(=O)C2)c1 (stereo unspecified),-1%,?,7%,-17%,-27%,?
Nc1ccc(N2CCN(c3ncc(C(F)(F)F)cc3Cl)CC2)c(C(F)(F)F)c1,.,-5%,-7%,-35%,?,?
CCN(C(=O)CSc1nnnn1-c1ccccc1)C1CCS(=O)(=O)C1 (stereo unspecified),-7%,4%,33%,-9%,-10%,14%
Cc1cc(C)c[n+](-c2[nH]c(=O)sc2/C=N/N=C(\N)[S-])c1,-21%,-12%,6%,-11%,?,40µM*
Cn1c(=O)[nH]c2nnc(-c3ccc(Cl)c(Cl)c3)nc2c1=O,-13%,5%,3%,?,89µM*,?
Nc1ccc(NC2C[C@@H](C(=O)O)NC2=O)cc1 (stereo partly specified),-8%,1%,35%,-15%,-22%,50µM*
Cc1ccc(S(=O)(=O)N/N=C2/CCCCC2C2CCCCC2)cc1[N+](=O)[O-] (stereo unspecified),24µM*,?,?,28µM*,-2%,?
COc1nc(Nc2cccc(C(F)(F)F)c2)nc(OC)n1,-7%,-18%,29%,-8%,8%,6%[59 µM]
Nc1ncnc2oc(-c3ccoc3)c(-c3ccco3)c12,.,?,56µM*,50µM*,.,.
COc1ccccc1N1CCN(Cc2c[nH]c3ccccc23)CC1,-3%,5%,-11%,-26%,-17%,3%
C#CCOCCOCCOCCNc1nc(N2CCN(C(=O)Cn3cc(CCO)nn3)CC2)nc(N2CCN(C(=O)[C@H](CCCCN)n3cc(CC(C)O)nn3)CC2)n1 (stereo partly specified),-3%,0%,6%,89µM*,.,.
Fc1ccc(NC(=S)NCCc2ccc(Cl)cc2)cc1,-16%,-12%,27%,-9%,-14%,25%[59 µM]
O=C(Cc1ccc(Cl)c(Cl)c1)Nc1ccc(S(=O)(=O)Nc2ncccn2)cc1,-24%,?,33%,20µM*,-12%,?
C=CC[n+]1c(C)csc1Nc1ccc(C)cc1,-18%,8%,?,?,32µM*,50µM*
COc1cc(C(C(=O)NC2CCCC2)N(Cc2ccco2)C(=O)c2snc(C(N)=O)c2N)cc(OC)c1OC (stereo unspecified),0%,-9%,11%,-9%,2%,-7%
COc1ccccc1NS(=O)(=O)c1ccc(O)cc1,3.4µM*,-17%,?,-17%[11.4 µM],1%,12%
O=C(NCCN=C1NS(=O)(=O)c2ccccc21)c1ccncc1,-9%,-4%,28%,-17%,8%,-2%[12.7 µM]
N#Cc1nc(Cc2ccccc2)oc1N1CCN(c2cccc(Cl)c2)CC1,1%,8%,?,?,?,-2%[2.33 µM]
COCCCn1cc(CN2CC(N3CCSCC3)CS2(=O)=O)nn1 (stereo unspecified),-16%,.,.,.,.,.
O=Cc1nc(-c2ccccc2Cl)n2ccccc12,-1%,-10%,12%,-7%,-6%,1%[59 µM]
O=C(C1CC(=O)N(c2ccc(Cl)cc2)C1)N1CCCCCC1 (stereo unspecified),-9%,5%,-6%,-4%,-27%,?
COc1ccc(S(=O)(=O)NNC(=O)C23CC4CC(CC(C4)C2)C3)cc1,1%,2%,21%,-6%,-2%,79µM*
CCN(CC)CCN(C(=O)C1=COCCO1)c1nc2c(OC)ccc(OC)c2s1,0%,-9%,17%,-17%,-21%,45µM*
O=C1CNC(=O)/C(=C/c2cccs2)N1,-8%,-1%,11%,-16%[57.1 µM],-23%,-19%
Cc1nn(-c2ccccn2)c2c1C(c1c(F)cccc1Cl)C1=C(N2)c2ccccc2C1=O (stereo unspecified),.,.,.,.,8.9µM*,?
SMILES,PLK1 PBD block,VDR inhibitor,HP1b chromo inh,JMJD2A Tudor inh,BAZ2B block,G9a inh
COc1ccccc1NC(=O)C(=O)N/N=C(\C)CC(=O)Nc1ccccn1,1%,-1%,44%,-8%,79µM*,.
N#C/C(=N\Nc1cccc([N+](=O)[O-])c1)C(=O)c1ccc(Br)cc1,30µM*,-26%,?,40µM*,40µM*,45µM*
COc1ccc2c(c1)OC/C(=C/c1ccc(O)c(O)c1)C2=O,.,?,.,.,.,-36%[2.33 µM]
C/C(=N/NC(=O)CSc1nc2ccccc2n1C)c1ccncc1,-12%,-5%,23%,-7%,-3%,15%
CCCCc1ccc(NC(=O)CSc2nc(=O)[nH]c3c2CCCC3)cc1,.,2%,36%,-10%,-4%,-15%[59 µM]
CCOC(=O)C1=C(C)N=c2s/c(=C/c3cccc([N+](=O)[O-])c3O)c(=O)n2C1c1ccccc1 (stereo unspecified),19µM*,?,14µM*,28µM*,7.1µM*,2µM*
O=C1NC(=O)/C(=C/c2ccc(N3CCOCC3)o2)N1,1%,79µM*,15%,-10%,-3%,.
COc1ccc(Cl)cc1NC(=O)N1CCN(c2ccccc2OC)CC1,2%,-19%,14%,-14%,-15%,-6%
CCN(C(=O)c1cnc2ccc(C)cn2c1=O)c1ccccc1,.,?,27%,-1%,1%,0%[59 µM]
CCn1c(COc2ccccc2)nnc1SCC(=O)c1cccc([N+](=O)[O-])c1,-26%,-1%,-5%,?,-34%,40µM*
COc1cnc(SC(C)C)[nH]c1=O,-4%,5%,31%,-20%,0%,.
O=C(c1cccnc1)N1CCN(Cc2cccc(Br)c2)CC1,0%,-8%,50µM*,3.5µM*,19%,13µM*
CCOC(=O)C1=C(C)N(c2ccc(OCC)cc2)C(=O)/C1=C\c1ccco1,-30%,-18%,45µM*,22µM*,8.9µM*,?
COc1ccccc1N1CCN(C(=O)CC(NC(=O)c2ccccc2Cl)c2ccccc2)CC1 (stereo unspecified),-3%,-11%,27%,-8%,6%,45µM*
CCOc1ccc(Br)cc1C1=NN(C(C)=O)C(c2ccc([N+](=O)[O-])s2)O1 (stereo unspecified),-13%,9%,-7%,?,?,?
CCn1c(-c2csc(-c3ccccc3)n2)n[nH]c1=S,-17%,15%,60%,-28%,-32%,1.4µM*
COCCSc1ccccc1C(=O)Nc1cccnc1,-5%,?,23%,1%,-3%,1.6µM*
Cc1cc(Oc2nc3ccccn3c(=O)c2/C=C(\C#N)C(=O)NC2CCS(=O)(=O)C2)ccc1Cl (stereo unspecified),-12%,32µM*,-16%,-24%,-5%,-4%
COc1ccc(CC(N)c2csc(Nc3nncc4ccccc34)n2)cc1 (stereo unspecified),0%,.,.,.,.,.
